Compound activity from PubChem BioAssay.
Only a selection was taken, and hits are over-represented in it overall.
HT1080 IDH1KD tx – kills HT-1080 cells with IDH1 knockdown; AID 686971; HT-1080 IDH1 knockdown viability, ATP luminescence, 48 h; Potency, µM (doses to about 46.1 µM), inactives show at the highest dose activity, negative = toxicity, most hits filed as cytotoxic; 360,000 compounds, 2% hits;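 note: potency is the fitted concentration of half-maximal effect; 0% = DMSO wells and -100% = cell-free medium wells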
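HT-1080-IDH1KD cells (IDH1 knocked down), 750/well in RPMI with 5% FBS, treated with compound 48 h at 37 degrees C. Viability by CellTiter-Glo luminescence, normalised to DMSO and no-cell wells; concentration-response curves classed.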
ALOX12 inh – ALOX12 (human) lipoxygenase inhibition; P18054; purified 12hLO, xylenol orange hydroperoxide absorbance; Potency, µM (doses to about 108 µM), for the others: top-dose activity change, negative = inhibition, most hits filed as inhibitors; 580,000 compounds, 1.1% hits; AID 1671190; note: potency is the fitted concentration of half-maximal effect
Target sequence (P18054 whole entry, looked up): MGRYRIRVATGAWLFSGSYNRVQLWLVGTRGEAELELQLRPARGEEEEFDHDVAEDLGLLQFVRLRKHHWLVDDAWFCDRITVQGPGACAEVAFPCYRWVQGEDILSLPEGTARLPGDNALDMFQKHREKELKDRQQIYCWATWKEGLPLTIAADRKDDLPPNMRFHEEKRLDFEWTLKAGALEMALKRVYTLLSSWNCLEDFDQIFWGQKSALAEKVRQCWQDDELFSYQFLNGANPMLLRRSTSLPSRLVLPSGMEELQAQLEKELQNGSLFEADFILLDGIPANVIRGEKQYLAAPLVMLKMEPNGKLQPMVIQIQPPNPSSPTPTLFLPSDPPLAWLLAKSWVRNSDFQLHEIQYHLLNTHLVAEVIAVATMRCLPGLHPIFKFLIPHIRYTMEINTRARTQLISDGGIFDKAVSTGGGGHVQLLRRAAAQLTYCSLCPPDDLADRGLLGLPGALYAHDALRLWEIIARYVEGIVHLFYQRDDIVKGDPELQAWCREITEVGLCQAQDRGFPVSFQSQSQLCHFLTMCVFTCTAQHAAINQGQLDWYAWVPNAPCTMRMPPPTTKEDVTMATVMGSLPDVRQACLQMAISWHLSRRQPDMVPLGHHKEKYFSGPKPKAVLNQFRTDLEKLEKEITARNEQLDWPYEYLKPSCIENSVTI
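Hydroperoxide product was detected by ferrous iron/xylenol orange as the 573 to 405 nm absorbance ratio. Arachidonic acid at 40 uM (final) was turned over for 30 min at room temperature by 150 nM human 12hLO, pH 7.0 Hepes buffer, after 15 min compound preincubation.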
IL1B secr inh – inflammasome signaling inhibition, IL-1 beta readout. THP-1 LPS/ATP IL-1B secretion, AlphaLISA, 16 h; hits give low values. activity change, % at 57.5 µM. 360,000 compounds, 4.7% hits; in the data active = activity change below about -50%; inconclusive = mostly about -30% to -49%
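THP-1 cells pretreated 1 hr with compounds (up to 57.5 uM final), then stimulated with LPS (250 ng/mL final) plus ATP (1.25 mM final); secreted IL-1B measured by AlphaLISA after 16 hr, decreased signal indicating inhibition.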
HT1080-NT tox – kills 2HG-producing HT-1080-NT fibrosarcoma cells; 360,000 compounds, 1.6% hits; AID 686970; HT-1080-NT fibrosarcoma viability, CellTiter-Glo ATP luminescence, 48 h; Potency, µM (top dose mostly 46.1 µM), inactives show at the top dose activity, negative = less viability, usual class: cytotoxic;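 note: NT is the 2HG producing partner of a matched IDH1 knockdown line; potency is the fitted concentration of half-maximal effect; 0% = DMSO-treated cells and -100% = media-only wells without cells; nearly all actives have a fitted effect of over 55% in size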
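HT-1080-NT fibrosarcoma cells (2HG-overproducing), 750 cells/well in RPMI with 5% FBS, dosed after 2 h and incubated 48 h at 37C. CellTiter-Glo luminescence normalized to DMSO and no-cell wells; concentration-response curves fitted and classed.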
DT40 TDP1 no CPT – qHTS for Inhibitors of human tyrosyl-DNA phosphodiesterase 1 (TDP1): qHTS in cells in absence of CPT | DT40 Tdp1-/- hTDP1 cells, no CPT, ATP luminescence, 48 h | Potency, µM (series often up to 46.2 µM), without a hit: at the top dose activity change, negative = growth inhibition, usual class: inhibitors | 420,000 compounds, 15% hits | AID 686978, 2013; note: potency is the fitted concentration of half-maximal effect; nearly all actives have a fitted effect of over 55% in size
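Camptothecin absent (DMSO only). Human TDP1-complemented DT40 knockout cells, 400 cells/well, 37 °C for minimum 48 hr; ATP measured via CellTiter-Glo, 30 min dark incubation, luminescence.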
DT40 TDP1 CPT – DT40-hTDP1 cell growth loss with CPT. chicken DT40 Tdp1-/-;hTDP1 cells + 20 nM CPT, ATP luminescence, 48 h. Potency, µM (titrated, usually from 46.2 µM), for the others: top-dose activity change, negative = growth inhibition, usual class: inhibitors. 420,000 compounds, 12% hits; note: potency is the fitted concentration of half-maximal effect; nearly all actives have a fitted effect of over 55% in size
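Chicken DT40 Tdp1-/- cells complemented with human TDP1, 400 cells/well, exposed to compounds plus 20 nM camptothecin for at least 48 h at 37 C; viability read as ATP content by CellTiter-Glo luminescence.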
The depositor's hits bear a star; i = inactive; ? = inconclusive; · = no result given; ! = not active in a repeat; [ ] = remark or other dose. Unless noted, calls come from the whole dose curve; as a rule, active = well fitted curve in the direction sought with a large enough effect; inconclusive = small, poorly fitted or top-dose-only effect, or another doubt; inactive = no such curve, though single readings can be large; an effect the other way counts as inactive or inconclusive. Unless noted, % is set by controls: 0 for no effect and ±100 for the full control effect.

SMILES	HT1080 IDH1KD tx	ALOX12 inh	IL1B secr inh	HT1080-NT tox	DT40 TDP1 no CPT	DT40 TDP1 CPT
O=C(Nc1cc(S(=O)(=O)N2CCOCC2)ccc1N1CCCC1)c1ccc(F)cc1	9%	40µM*	-22	11%	?	13µM*
Cc1nc2ccc(NC(=O)c3n[nH]c(=O)c4ccccc34)cc2s1	·	-11%	·	·	·	·
COc1ccccc1NC(=O)Cn1c(=O)oc2cc(S(=O)(=O)NCc3ccccc3)ccc21	·	-17%	·	·	?	?
O=C(CCC(=O)c1ccc2c(c1)CCCC2)OCc1ccccc1[N+](=O)[O-]	·	35%	·	·	·	·
O=C(Cc1ccc(S(=O)(=O)N2CCOCC2)s1)Nc1ccc(S(=O)(=O)N2CCCCC2)cc1	-18%	·	-15	-19%	?	18µM*
COc1ccc(NCc2cccn2-c2nnc(N3CCC(C)CC3)s2)c(OC)c1	·	-20%	·	·	16µM*	?
O=C(Nc1ccc(Br)cc1)c1ccc(Br)c(S(=O)(=O)N2CCCCC2)c1	·	2%	·	·	18µM*	?
O=C(CSc1nc2c([nH]c3ccccc32)c(=O)n1-c1cccc(C(F)(F)F)c1)N1CCc2ccccc21	·	-10%	·	·	8.2µM*	7.3µM*
COc1cccc(NC(=O)c2sc3nc(C)c(C(=O)Nc4ccc(Cl)cc4)c(-c4ccc(Br)cc4)c3c2N)c1	·	0%	·	·	7.3µM*	?
CCCS(=O)(=O)N1CCC(C(=O)NCCCN2CCC(Cc3ccccc3)CC2)CC1	-7%	-16%	11	-1%	-11%	-12%
Cc1cccc(C(=O)Nc2ccc(Cl)cc2C(F)(F)F)c1	·	9%	·	·	·	·
Cc1nc(C)c(-c2csc(Nc3ccc(C(=O)O)c(O)c3)n2)s1	-6%	-13%	?	-4%	-13%	-3%
Cc1ccc(-c2nc3ccc(Cl)cn3c2Nc2ccc3c(c2)OCCO3)o1	·	-15%	·	·	16µM*	21µM*
Cc1ccccc1Nc1c(-c2ccc(N3CCOCC3)cc2)nc2ccc(Br)cn12	·	-25%	·	·	15µM*	12µM*
CC1(c2nnnn2-c2ccc3c(c2)OCCO3)CCC(=O)N1Cc1cccnc1 (stereo unspecified)	8%	-40%	55	17%	-15%	-21%
CC1CCC(C(C)C)C(OC(=O)COC(=O)c2c(F)cccc2Cl)C1 (stereo unspecified)	·	-2%	·	·	·	·
N#C/C(=C\c1ccc([N+](=O)[O-])o1)c1nc2ccccc2[nH]1	5.8µM*	-9%	-101*	5.8µM*	0.82µM*	0.58µM*
Cc1ccccc1OCc1n(CC(=O)OC2CC(C)CCC2C(C)C)c2ccccc2[n+]1C (stereo unspecified)	7.3µM*	?	-97*!	16µM*	2.6µM*	10µM*
COc1ccc(NC(=O)Nc2cccc(C(F)(F)F)c2)cn1	?	-11%	?	?	21µM*	?
CC(C)NC(=O)N1CCCCCC1CN1CCOCC1 (stereo unspecified)	·	13%	·	·	·	·
O=C(c1ccccc1)N1CCCC2(C1)C(=NC1CCCCC1)NC(=O)N2c1cccnc1 (stereo unspecified)	·	7%	·	·	·	·
Cc1cccc(N2CCN(C(=O)CC(NC(=O)c3ccccc3)c3ccccc3)CC2C)c1 (stereo unspecified)	9%	-24%	-11	0%	29µM*	?
CCCN1C(=O)/C(=C/c2ccc3c(c2)OCO3)NC1=S	-2%	-58%	3	-1%	-19%	-11%
N#Cc1c(N)nc2c(c1-c1ccc(Cl)cc1Cl)CCCC2	·	-5%	·	·	·	·
COc1cc(-c2nnc(SCc3cc(=O)oc4cc(O)c(O)cc34)o2)cc(OC)c1OC	?	?	72	-3%	-13%	-1%
SMILES	HT1080 IDH1KD tx	ALOX12 inh	IL1B secr inh	HT1080-NT tox	DT40 TDP1 no CPT	DT40 TDP1 CPT
COc1ccc(NC(=O)COc2ccc(/C=N/O)cc2OC)cc1	6%	40%	-16	?	12µM*	?
CCCCNC(=O)NS(=O)(=O)c1ccc(N)cc1	·	-3%[22.9 µM]	·	·	-27%	7%
COc1cccc(Nc2nc(-c3ccc(CNC(C)=O)s3)cs2)c1	·	16µM*	·	·	·	·
Cc1cc(C)cc(NC(=O)CN(Cc2ccccc2)S(C)(=O)=O)c1	-9%	-17%	0	-8%	13µM*	?
Cc1ccc(-c2nnc(SCC(=O)N/N=C/c3ccc(C)s3)n2-c2ccccc2)cc1	?	7%	-23	?	18µM*	?
CCNC(=S)NNC(=O)c1ccccn1	-25%	11%	82	1%	?	21µM*
CC1(C)N=C(N)N=C(N)N1c1ccc(OCC(=O)N2CCOCC2)cc1	6.5µM*	-10%	-12	23µM*	?	?
O=C1/C(=C/c2ccccn2)COc2ccccc21	-14%	-4%	9	-21%	4.6µM*	2.1µM*
O=C(NNC(=S)Nc1ccccc1Cl)C1CC1	0%	-5%	10	22%	-23%	7%
O=C(c1cccc(-n2cnnn2)c1)N(Cc1ccco1)Cc1cccs1	·	-2%	·	·	·	·
O=C(Nc1ccc(-n2cnnn2)cc1)C1CCCN1C(=O)Nc1ccc(Br)cc1 (stereo unspecified)	-7%	-6%	-58*	-11%	?	2%
O=C(O)c1ccccc1-c1ccccc1C(=O)Nc1ccc2c(c1)oc(=O)c1ccccc12	-7%	-9%	?	?	13µM*	?
O=C(COC(=O)c1cc([N+](=O)[O-])ccc1Cl)c1cc2ccccc2o1	·	40µM*	·	·	·	·
CCCCN(Cc1ccccc1)S(=O)(=O)c1cc(Br)cc2c1N(C(C)=O)C(C)C2 (stereo unspecified)	?	19%	-19	?	13µM*	16µM*
CCn1nc(CC(C)C)cc1C(=O)N1C[C@@H](NC(C)=O)[C@H](C(C)C)C1	·	22%	·	·	·	·
CN(Cc1cccc(Cl)c1Cl)C(=O)c1ccc(Cl)c(S(=O)(=O)NC2CC2)c1	·	-8%	·	·	·	·
Cc1cnc(CC2CCN(C(=O)C3CCC3)C2)n1C(C)C (stereo unspecified)	·	34%	·	·	·	·
